Measurements from PubChem BioAssay (NCATS).
Results filed as inconclusive are left out. The source made the active and inactive calls. Unless noted, calls follow the shape of the dose curve; as a rule, active = well fitted curve in the direction sought with a large enough effect; inconclusive = small, poorly fitted or top-dose-only effect, or another doubt; inactive = no such curve, though single readings can be large; an effect the other way counts as inactive or inconclusive.

What was measured:
[1] = High-throughput drug toxicity screening in the BPDCN cell line Gen2.2 (AID 1224824; call rule not given here;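 also: cells exposed to compounds for 48 h before reading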); conditions: Gen2.2 BPDCN cells; at 45.8 µM (top of the series) unless noted
How it was run: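 CellTiter-Glo luminescence after 48 h compound exposure of Gen2.2 cells; percent activity set with DMSO as 100% and bortezomib (9.2 uM final) as 0%. Cells seeded at 500 per well, RPMI + 10% FBS, 37 °C.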

[2] = High-throughput drug toxicity screening in the BPDCN cell line Cal-1 (AID 1224825; call rule not given here); conditions: Cal-1 BPDCN cell viability, qHTS; at 45.8 µM (top of the series) unless noted
How it was run: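 Cal-1 cells, 500 per well in phenol-red-free RPMI with 10% FBS, exposed to compounds for 48 hours at 37C, 5% CO2. Viability read by CellTiter-Glo luminescence; percent activity normalized to DMSO (100%) and 9.2 uM bortezomib final (0%).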

[3] = qHTS assay for measurement of the activity of small molecule inhibitors on Zika virus induced Caspase-3 activity in human astrocytoma cells (AID 1224859);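 also: plate controls were ZIKV-infected untreated cells for no effect and uninfected cells for full effect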
How it was run: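 SNB-19 astrocytoma cells, 250/well, pretreated 1 h with compounds, then Zika virus at 2 FFU/cell for 6 h at 37 C; Caspase-Glo 3/7 luminescence after 30 min; percent inhibition normalised to uninfected and infected controls.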

[4] = qHTS Screen of the MIPE 4.0 Collection Against Ewings Sarcoma (RDES) (AID 1259252); also: nearly all actives have a fitted effect of over 35% in size; also: potency is read from the fitted curve at half-maximal effect
How it was run: (§1)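 Viability screen: 48 h incubation at 37C, 95% humidity, 5% CO2 with serially titrated compound, followed by CellTiter-Glo readout.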

[5] = qHTS Screen of the MIPE 4.0 Collection Against Ewings Sarcoma (TC71) (AID 1259253); also: nearly all actives have a fitted effect of over 40% in size; also: potency is read from the fitted curve at half-maximal effect
How it was run: as §1

[6] = qHTS Screen of the MIPE 4.0 Collection Against Ewings Sarcoma (EW8) (AID 1259255); also: nearly all actives have a fitted effect of over 35% in size; also: potency is read from the fitted curve at half-maximal effect;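 as to viability: 100% = DMSO-treated cells and 0% = medium-only wells without cells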
How it was run: as §1

[7] = qHTS Screen of the MIPE 4.0 Collection Against Ewings Sarcoma (TC32) (AID 1259256); also: nearly all actives have a fitted effect of over 45% in size; also: potency is read from the fitted curve at half-maximal effect
How it was run: as §1

[8] = qHTS assay to identify small molecule inhibitors of chordoma cells - UCH-1 (AID 1259355); also: % is scaled to controls: 0 for no effect and ±100 for the full control effect; nearly all actives have a fitted effect of over 55% in size
How it was run: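 Cells (800/well) were seeded and left overnight at 37 C, 5% CO2, then treated with drugs at 15 concentrations plus a combination mix of auranofin, camptothecin, doxorubicin, rubitecan and topotecan. Viability after 48hr was read by CellTiter-Glo luminescence.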

[9] = qHTS assay to identify small molecule inhibitors of chordoma cells - UCH-2 (AID 1259356); also: % is scaled to controls: 0 for no effect and ±100 for the full control effect
[10] = P-glycoprotein substrates identified in KB-8-5-11 adenocarcinoma cell line, qHTS therapeutic library screen (AID 1346987); also: nearly all actives have a fitted effect of over 65% in size; also: potency is read from the fitted curve at half-maximal effect
How it was run: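 Steps: plate 500 KB-8-5-11 cells/well in DMEM + 10% FCS (colchicine removed); pin compounds in dose-response; incubate 72 h, 37 degree C, 5% CO2; add CellTiter-Glo, 5 min; read luminescence.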

[11] = qHTS profiling of the MIPE4 collection as inhibitors of Plasmodium falciparum (3D7) proliferation (AID 743344; call rule not given here;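 also: scaled between DMSO vehicle wells and 0.29 µM artemisinin as full inhibition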); conditions: P. falciparum 3D7 in erythrocytes, SYBR Green DNA fluorescence, 72 h; at 28.5 µM (top of the series) unless noted
How it was run: (§2)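 Erythrocytes infected with P. falciparum (0.3% parasitemia, 2.5% hematocrit) incubated with compounds 72 h at 37 C, 5% CO2. Lysis with saponin/Triton buffer containing SYBR Green I, overnight at room temperature in the dark; DNA fluorescence (485/535 nm) normalised to 0.29 uM artemisinin and DMSO.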

[12] = qHTS profiling of the MIPE4 collection as inhibitors of Plasmodium falciparum (DD2) proliferation (AID 743345; call rule not given here); conditions: P. falciparum Dd2 in erythrocytes, SYBR Green DNA, 72 h; at 28.5 µM (top of the series) unless noted
How it was run: as §2

[13] = qHTS profiling of the MIPE4 collection as inhibitors of Plasmodium falciparum (DD2) proliferation (Rep 2) (AID 743346; call rule not given here); conditions: P. falciparum Dd2 in erythrocytes, SYBR Green DNA, 72 h; at 28.5 µM (top of the series) unless noted
How it was run: as §2

[14] = qHTS profiling of the MIPE4 collection as inhibitors of Plasmodium falciparum (HB3) proliferation (AID 743347; call rule not given here;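 also: plate controls were DMSO vehicle wells for no effect and artemisinin wells for full effect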); conditions: P. falciparum HB3 in erythrocytes, SYBR Green DNA, 72 h; at 28.5 µM (top of the series) unless noted
How it was run: as §2

[15] = qHTS assay for measurement of the activity of small molecule inhibitors on Zika virus induced Caspase-3 activity in human iPSC derived neural progenitor cells (hNPCs) (AID 1224857); also: nearly all actives have a fitted effect of over 65% in size; also: potency is read from the fitted curve at half-maximal effect
How it was run: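 Human iPSC-derived neural progenitor cells pretreated 1 hr with compounds, then infected with Zika virus (2 FFU/cell) for 6 hours at 37 C. Caspase-3/7 measured by Caspase-Glo luminescence; % inhibition calculated from induction scaled to uninfected (0%) and infected (100%) wells.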

[16] = P-glycoprotein substrates identified in KB-3-1 adenocarcinoma cell line, qHTS therapeutic library screen (AID 1346986); also: nearly all actives have a fitted effect of over 60% in size
How it was run: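 KB-3-1 parental and colchicine-selected P-gp-overexpressing KB-8-5-11 cells (colchicine omitted during assay), 500 cells/well, dosed in dose-response for 72 h at 37 °C; CellTiter-Glo luminescence. Cytotoxic: curve class -1.1 to -2.4, max response >50%, AC50 < 10 uM.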

SMILES	cell viability, % of control (lower = more cytotoxic) [1]	viability (% of control) [2]	Potency [3]	Potency [4]	Potency [5]	Potency [6]	Potency [7]	Potency [8]	outcome [9]	Potency [10]	parasite growth, % of DMSO control [11]	parasite growth remaining, % of DMSO control (lower = more inhibition) [12]	parasite growth, % of control (lower = inhibition) [13]	growth, % of control [14]	Potency [15]	Potency [16]
CCn1cc(C(=O)O)c(=O)c2ccc(C)nc21	120%	113%	inactive	inactive	inactive	inactive	inactive	inactive	inactive	inactive						
O=c1cc(-c2ccc(O)cc2)oc2cc(O)cc(O)c12	8.72%	4.48%	inactive	18.7 µM (active)	20.9 µM (active)	23.5 µM (active)				inactive	7.22%	42.9%	6.57%	3.14%		
COc1cccc(-c2cc(=O)c3ccccc3o2)c1N	45.3%	9.08%		inactive		inactive				inactive	73.4%	91.1%	87.6%	60%	18.7 µM (active)	inactive
O=C1Nc2ccc(Cl)cc2C(C#CC2CC2)(C(F)(F)F)O1 (stereo not given)	75.6%	56.5%				26.4 µM (active)					40.8%		57.2%	63%	inactive	
NS(=O)(=O)c1cccc2c1C(=O)c1cccc(O)c1C2=O	5.1%	3.92%	inactive	18.7 µM (active)	18.7 µM (active)	11.8 µM (active)	1.87 µM (active)				4.48%	6.12%	4.4%			
CC(=O)Oc1cc2c(s1)CCN(C(C(=O)C1CC1)c1ccccc1F)C2 (stereo not given)	15.7%	18.3%	inactive	2.35 µM (active)		3.72 µM (active)	2.96 µM (active)			inactive	56.7%	95.5%	40.2%	57.5%		
O=C1NC(=O)C(=Cc2ccc3nccnc3c2)S1	31% [at 23.2 µM]	44.1% [at 23.2 µM]		14.4 µM (active)	11.5 µM (active)	9.11 µM (active)				inactive	56.7% [at 9.64 µM]		114% [at 9.64 µM]	88.4% [at 9.64 µM]	14.4 µM (active)	
CCCCCN(C)CCC(O)(P(=O)(O)O)P(=O)(O)O	125%	102%	inactive	inactive	inactive	inactive	inactive				92.2%	92.9%	114%	90.7%		
COc1cc2c(cc1OC)CN(CCc1ccc(NC(=O)c3cc(OC)c(OC)cc3NC(=O)c3cnc4ccccc4c3)cc1)CC2	115%	93.8%	inactive				5.9 µM (active)			inactive	39.1%	83.6%	83.4%	93.6%		inactive
O=C(CCc1ccc(O)cc1)c1c(O)cc(O)cc1O[C@@H]1O[C@H](CO)[C@H](O)[C@H](O)[C@H]1O	238%	107%	inactive	inactive	inactive	inactive	inactive			inactive		79.6%	57.9%	54%		
C[C@H](NC(=O)c1sccc1OCc1ccc(Cl)cc1)c1ccccc1	181%	45.5%	inactive							14.8 µM (active)	13.9%		10.7%	3.82%		
CCOC1OC(=O)C[C@H]1NC(=O)[C@@H]1CCCN1C(=O)[C@@H](NC(=O)c1ccc(N)c(Cl)c1)C(C)(C)C (stereo not given in full)	49.8%	16.7%	inactive	inactive	inactive	inactive	inactive			inactive						inactive
CC(C)C(=O)Oc1ccc(CO)cc1[C@H](CCN(C(C)C)C(C)C)c1ccccc1	126%	102%	inactive	inactive	inactive	inactive				inactive	37.9%		20.1%			
COc1ccc(-c2coc3cc(O)cc(O)c3c2=O)cc1	308%	86.9%	inactive		inactive	inactive	inactive			inactive	36.9%	99.4%	46.3%	15.1%		inactive
O=C1c2c(O)cc(O)cc2O[C@H](c2cc(O)c(O)c(O)c2)[C@H]1O	112%	123%	inactive				inactive			inactive		85.1%	78.7%	102%		
O=C(NCc1ccccc1)c1csc(Nc2ccncn2)n1	1.93%	2.12%	inactive			20.9 µM (active)	18.7 µM (active)			inactive		79.6%				
Clc1ccc(C(c2ccc(Cl)cc2)n2cc[n+](CC(OCc3ccc(Cl)cc3Cl)c3ccc(Cl)cc3Cl)c2)cc1 (stereo not given)	1.6%	3.49%	inactive	16.6 µM (active)	20.9 µM (active)	23.5 µM (active)	20.9 µM (active)				6.19%	5.85%	17.2%	7.48%		
